Test results: PubChem BioAssay (NCATS)
Records with an inconclusive call do not appear. Activity calls are given as the source filed them. Unless noted, calls come from the whole dose curve; as a rule, active = well fitted curve in the direction sought with a large enough effect in the repeat runs; inconclusive = weak or mixed curves; inactive = no such curve, though single readings can be large; an effect the other way counts as inactive or inconclusive.

tested on: not listed separately; assay: Confirmation and Secondary Assay for Modulators of Hemoglobin Beta Chain Splicing at IVS2 654 locus (AID 910; active = well fitted curve in the direction sought with a large enough effect; an effect the other way counts as inactive or inconclusive;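 note: HeLa cells stably carrying EGFP split by mutant beta-globin IVS2-654 intron; % of control where 0% means no effect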); conditions: HeLa EGFP-654 splicing reporter, GFP fluorescence, 48 h; series mostly up to 46.1 µM; activation (splicing correction): at the top concentration
Summary of the method: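 Readout: per-well total peak green fluorescence (488 nm ex, 500–520 nm em) from objects 5–250 µm, reflecting correct splicing of an EGFP-654 reporter. Compounds were applied for 2 days at 37 °C to overnight-plated HeLa EGFP-654 cells; controls were DMSO and 500 nM IVS2-654 PNA.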

| Compound | activation (splicing correction) |
| --- | --- |
| NCC1O[C@@H](O[C@H]2C(O)C(O[C@@H]3C(O[C@H]4OC(CO)C(O)C(O)C4N)C(N)CC(N)[C@H]3O)O[C@@H]2CO)C(N)C(O)C1O (stereo partly specified) | 3.23% (inactive) |
| CN1CCCC1CCO[C@@](C)(c1ccccc1)c1ccc(Cl)cc1 (stereo partly specified) | -4.99% (inactive) |
| CC(C)=CCCC(C)C1CC[C@@]2(C)C3=C(CC[C@@]12C)C1(C)CCC(O)C(C)(C)C1CC3 (stereo partly specified) | -0.732% [at 38.3 µM] (inactive) |
| Cc1cn(C2CC(N=[N+]=[N-])C(CO)O2)c(=O)[nH]c1=O (stereo unspecified) | 7.04% (inactive) |
| CC1=C2C(=COC(C)C2C)C(=O)C(C(=O)O)=C1O (stereo unspecified) | 0.856% (inactive) |
| NCCCCC(NC(CCc1ccccc1)C(=O)O)C(=O)N1CCCC1C(=O)O (stereo unspecified) | -0.573% (inactive) |

tested on: not listed separately; assay: Confirmation and Secondary Assay for Modulators of Hemoglobin Beta Chain Splicing at IVS2 705 locus (AID 930; active = well fitted curve in the direction sought with a large enough effect; an effect the other way counts as inactive or inconclusive;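 note: HeLa cells stably expressing the EGFP-705 splicing reporter; GFP fluorescence per well restored by corrected splicing of the IVS2-705 intron in EGFP; % of control where 0% means no effect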); conditions: HeLa EGFP-705 splicing reporter, GFP fluorescence, 48 h; series mostly up to 46.1 µM; activation: at the top concentration
Summary of the method: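 Read-out: total peak GFP fluorescence per well (488 nm excitation, 500-520 nm emission) by laser-scanning cytometry. Cells: HeLa EGFP-705 splicing reporter, 2 days compound exposure in Optimem/2% FCS.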

| Compound | activation |
| --- | --- |
| NCC1O[C@@H](O[C@H]2C(O)C(O[C@@H]3C(O[C@H]4OC(CO)C(O)C(O)C4N)C(N)CC(N)[C@H]3O)O[C@@H]2CO)C(N)C(O)C1O (stereo partly specified) | -0.144% (inactive) |
| CN1CCCC1CCO[C@@](C)(c1ccccc1)c1ccc(Cl)cc1 (stereo partly specified) | -1.41% (inactive) |
| COC(=O)[C@H]1C(OC)[C@@H](OC(=O)c2cc(OC)c(OC)c(OC)c2)C[C@@H]2CN3CCc4c([nH]c5cc(OC)ccc45)[C@H]3C[C@H]21 (stereo partly specified) | 23.7% [at 38.3 µM] (inactive) |
| CC(C)=CCCC(C)C1CC[C@@]2(C)C3=C(CC[C@@]12C)C1(C)CCC(O)C(C)(C)C1CC3 (stereo partly specified) | -0.776% [at 38.3 µM] (inactive) |
| Cc1cn(C2CC(N=[N+]=[N-])C(CO)O2)c(=O)[nH]c1=O (stereo unspecified) | 1.98% (inactive) |
| CC1=C2C(=COC(C)C2C)C(=O)C(C(=O)O)=C1O (stereo unspecified) | -0.0827% (inactive) |
| NCCCCC(NC(CCc1ccccc1)C(=O)O)C(=O)N1CCCC1C(=O)O (stereo unspecified) | -0.734% (inactive) |

tested on: not listed separately; assay: qHTS Assay for Lipid Storage Modulators (AID 1519; calls by dose curve; for activity change, negative = inhibition: % is set by controls: 0 for no effect and ±100 for the full control effect); conditions: Drosophila S3 cells, BODIPY lipid droplet/cell ratio, laser cytometry; at 57.5 µM (top of the series); cells loaded with oleic acid
Summary of the method: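 Cells seeded at 5,000 per well were treated with compounds over a concentration series and loaded with oleic acid (400 uM, as added). Lipid droplet fluorescence (488 nm excitation, 500-530 nm channel) was read by laser-scanning cytometry and normalized to 20 uM Triacsin C.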

| Compound | activity change, negative = inhibition |
| --- | --- |
| NCC1O[C@@H](O[C@H]2C(O)C(O[C@@H]3C(O[C@H]4OC(CO)C(O)C(O)C4N)C(N)CC(N)[C@H]3O)O[C@@H]2CO)C(N)C(O)C1O (stereo partly specified) | 10.8% (inactive) |
| CN1CCCC1CCO[C@@](C)(c1ccccc1)c1ccc(Cl)cc1 (stereo partly specified) | -9.48% (inactive) |
| COC(=O)[C@H]1C(OC)[C@@H](OC(=O)c2cc(OC)c(OC)c(OC)c2)C[C@@H]2CN3CCc4c([nH]c5cc(OC)ccc45)[C@H]3C[C@H]21 (stereo partly specified) | 8.9% (inactive) |
| CC(C)=CCCC(C)C1CC[C@@]2(C)C3=C(CC[C@@]12C)C1(C)CCC(O)C(C)(C)C1CC3 (stereo partly specified) | 6.04% (inactive) |
| Cc1cn(C2CC(N=[N+]=[N-])C(CO)O2)c(=O)[nH]c1=O (stereo unspecified) | 9.63% (inactive) |
| CC1=C2C(=COC(C)C2C)C(=O)C(C(=O)O)=C1O (stereo unspecified) | 4.18% (inactive) |
| NCCCCC(NC(CCc1ccccc1)C(=O)O)C(=O)N1CCCC1C(=O)O (stereo unspecified) | 8.08% (inactive) |

same assay, conditions: Drosophila S3 cells, BODIPY lipid droplet/cell ratio, laser cytometry; measured here: cell count channel max response; cells loaded with oleic acid

| Compound | max response [%] |
| --- | --- |
| NCC1O[C@@H](O[C@H]2C(O)C(O[C@@H]3C(O[C@H]4OC(CO)C(O)C(O)C4N)C(N)CC(N)[C@H]3O)O[C@@H]2CO)C(N)C(O)C1O (stereo partly specified) | 18.8 |
| CN1CCCC1CCO[C@@](C)(c1ccccc1)c1ccc(Cl)cc1 (stereo partly specified) | -21.6 |
| COC(=O)[C@H]1C(OC)[C@@H](OC(=O)c2cc(OC)c(OC)c(OC)c2)C[C@@H]2CN3CCc4c([nH]c5cc(OC)ccc45)[C@H]3C[C@H]21 (stereo partly specified) | 4.56 |
| CC(C)=CCCC(C)C1CC[C@@]2(C)C3=C(CC[C@@]12C)C1(C)CCC(O)C(C)(C)C1CC3 (stereo partly specified) | 10.4 |
| Cc1cn(C2CC(N=[N+]=[N-])C(CO)O2)c(=O)[nH]c1=O (stereo unspecified) | 4.71 |
| CC1=C2C(=COC(C)C2C)C(=O)C(C(=O)O)=C1O (stereo unspecified) | -1.22 |
| NCCCCC(NC(CCc1ccccc1)C(=O)O)C(=O)N1CCCC1C(=O)O (stereo unspecified) | 11.1 |

same assay, conditions: Drosophila S3 cells, BODIPY lipid droplet/cell ratio, laser cytometry; measured here: lipid channel max response; cells loaded with oleic acid

| Compound | max response [%] |
| --- | --- |
| NCC1O[C@@H](O[C@H]2C(O)C(O[C@@H]3C(O[C@H]4OC(CO)C(O)C(O)C4N)C(N)CC(N)[C@H]3O)O[C@@H]2CO)C(N)C(O)C1O (stereo partly specified) | 35.3 |
| CN1CCCC1CCO[C@@](C)(c1ccccc1)c1ccc(Cl)cc1 (stereo partly specified) | -28.2 |
| COC(=O)[C@H]1C(OC)[C@@H](OC(=O)c2cc(OC)c(OC)c(OC)c2)C[C@@H]2CN3CCc4c([nH]c5cc(OC)ccc45)[C@H]3C[C@H]21 (stereo partly specified) | 13.7 |
| CC(C)=CCCC(C)C1CC[C@@]2(C)C3=C(CC[C@@]12C)C1(C)CCC(O)C(C)(C)C1CC3 (stereo partly specified) | 15.7 |
| Cc1cn(C2CC(N=[N+]=[N-])C(CO)O2)c(=O)[nH]c1=O (stereo unspecified) | 18.1 |
| CC1=C2C(=COC(C)C2C)C(=O)C(C(=O)O)=C1O (stereo unspecified) | 4.23 |
| NCCCCC(NC(CCc1ccccc1)C(=O)O)C(=O)N1CCCC1C(=O)O (stereo unspecified) | 24.7 |

biological target: Cytochrome P450 2D6 (Homo sapiens) (UniProt P10635); assay: Cytochrome P450 family 2 subfamily D member 6 (CYP2D6) small molecule antagonists: luciferase biochemical (cell-free) qHTS assay (AID 1645840); conditions: P450-Glo CYP2D6 enzyme, luciferin luminescence, 1 h; series mostly up to 57.4 µM; activity change, negative = inhibition: at the top concentration; note: nearly all actives have a fitted effect of over 55% in size; note: potency is the fitted concentration of half-maximal effect; for activity change, negative = inhibition: % is set by controls: 0 for no effect and ±100 for the full control effect
Summary of the method: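 P450-Glo luminescent screen: recombinant CYP2D6 enzyme–proluciferin substrate mix preincubated with compound 10 min at room temperature, then NADPH regeneration added for 1 h at room temperature. Detection reagent added for 20 min; luciferin light read as relative luminescence units.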

Chain of Cytochrome P450 2D6 (Homo sapiens) (P10635 whole entry, looked up): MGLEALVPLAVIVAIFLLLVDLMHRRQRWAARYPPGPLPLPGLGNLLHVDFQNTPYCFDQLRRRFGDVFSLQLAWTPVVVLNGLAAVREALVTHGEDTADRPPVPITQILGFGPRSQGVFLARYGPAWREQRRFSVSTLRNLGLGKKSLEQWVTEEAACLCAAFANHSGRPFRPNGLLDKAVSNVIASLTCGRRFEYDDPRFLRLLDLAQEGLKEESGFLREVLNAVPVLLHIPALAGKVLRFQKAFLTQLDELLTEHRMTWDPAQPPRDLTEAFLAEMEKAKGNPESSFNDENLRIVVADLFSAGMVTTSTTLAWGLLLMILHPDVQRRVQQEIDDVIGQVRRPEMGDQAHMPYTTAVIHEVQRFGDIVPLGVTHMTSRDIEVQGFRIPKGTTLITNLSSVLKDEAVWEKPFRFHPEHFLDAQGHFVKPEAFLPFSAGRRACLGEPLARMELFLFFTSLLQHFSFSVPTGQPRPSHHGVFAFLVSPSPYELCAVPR

| Compound | activity change, negative = inhibition | Potency |
| --- | --- | --- |
| COc1ccc(C(=O)NC(c2ccc(Cl)cc2)c2cc(Cl)c3cccnc3c2O)cc1 (stereo unspecified) | 7.87% (inactive) |  |
| O=C(Nc1cccc(Cl)c1)Nc1ccccc1OCc1cc(=O)n2ccccc2n1 | -1.73% (inactive) |  |
| Cc1cccc(Cn2c(SCc3ccc(C(=O)N4CCC(C)CC4)cc3)nc3ccncc32)c1 |  | 4.77 µM (active) |
| CCOC(=O)c1sc(NC(=O)c2c(-c3ccccc3)c(-c3ccccc3)nn(C)c2=O)nc1C | -16.4% (inactive) |  |
| CC1(C#N)CCN(c2c(C(=O)N3CCN(S(C)(=O)=O)CC3)cnc3cc(F)c(F)cc23)CC1 | 3.35% (inactive) |  |
| COc1ccc2c(c1)CCc1sc(NC(=O)c3cccc(Br)c3)nc1-2 | -5.53% (inactive) |  |
| NCCOCCOCCOCCOCCN1CCN(C(c2ccc(Cl)cc2)c2ccc(Cl)cc2)CC1 |  | 6.74 µM (active) |
| COc1ccc2cc(Br)ccc2c1 | 8.95% (inactive) |  |
| c1ccc(Cn2c(-c3ccc(OC[C@H](C4CCNCC4)n4c(-c5ccccc5)nc5ccccc54)cc3)nc3ccccc32)cc1 |  | 12 µM (active) |
| O=C(O)c1ccc(Cc2c(-c3cccc(-c4ccccc4)c3)[nH]n(-c3nc(C(=O)O)cs3)c2=O)cc1 |  | 9.52 µM (active) |
| Cc1cccc(NC(=O)Cn2cc(C(=O)c3ccco3)c3ccccc32)c1C |  | 6.01 µM (active) |
| CC12CCC3(C)C(=CC(=O)[C@@H]4C5(C)CC[C@H](O[C@H]6O[C@H](C(=O)O)C(O)C(O)[C@H]6O[C@@H]6O[C@H](C(=O)O)C(O)C(O)C6O)C(C)(C)[C@@H]5CCC43C)[C@@H]1C[C@@](C)(C(=O)O)CC2 (stereo partly specified) | 1.83% (inactive) |  |
| CCc1ccc(-n2c(SCc3ccccc3F)nc3[nH]ncc3c2=O)cc1 |  | 12 µM (active) |
| Cc1ccc(OCC(=O)Nc2cccc(OCc3cc(=O)n4cccc(C)c4n3)c2)cc1C | 9.98% (inactive) |  |
| CNS(=O)(=O)c1ccc(Cc2c(-c3cccc(-c4ccccc4)c3)[nH]n(-c3nc(C(=O)O)cs3)c2=O)cc1 |  | 26.8 µM (active) |
| CCOC(=O)c1ccc(N2C(=O)c3n[nH]c(-c4ccco4)c3C2c2ccc(C)cc2)cc1 (stereo unspecified) | -20.9% (inactive) |  |

| Compound | activity change, negative = inhibition | Potency |
| --- | --- | --- |
| COC(=O)Cc1ccc(NC(=O)C2=C(C)NC(Nc3nc4ccccc4o3)=NC2c2ccccc2Cl)cc1 (stereo unspecified) | -20.8% (inactive) |  |
| Cc1ccc(-n2ncc3c(NCCCn4ccnc4)ncnc32)cc1Cl |  | 3.79 µM (active) |
| COc1ccc(CCNc2nc(SCc3cccc(F)c3)nc3ccccc23)cc1OC |  | 0.301 µM (active) |
| Cc1cccn2c(=O)c(/C=C(\C#N)c3nc4ccccc4s3)c(Oc3ccc(F)cc3)nc12 | 7.79% (inactive) |  |
| CCOc1ccc(C(NC(=O)c2cc(OC)c(OC)c(OC)c2)c2cc(Cl)c3cccnc3c2O)cc1 (stereo unspecified) | 6.6% (inactive) |  |
| Cc1ccc(S(=O)(=O)NC2CCC(C(C)(C)C)CC2)cc1 (stereo unspecified) | -21.1% (inactive) |  |
| O=C(O)c1cc(O)c2c(O)c3c(O[C@@H]4O[C@H](CO)[C@@H](O)[C@H](O)[C@H]4O)cccc3c(-c3c4cc(C(=O)O)cc(O)c4c(O)c4c(O[C@@H]5O[C@H](CO)[C@@H](O)[C@H](O)[C@H]5O)cccc34)c2c1 |  | 15.1 µM (active) |
| Cc1nc2c3ccccc3nc(NNC(=O)CCC(=O)N3CCN(c4ccccc4F)CC3)n2n1 | -0.728% (inactive) |  |
| NS(=O)(=O)c1ccc(Cc2c(-c3cccc(-c4ccccc4)c3)nn(-c3nc(C(=O)O)cs3)c2C2CC2)cc1 |  | 21.3 µM (active) |
| CCc1ccc(CN(Cc2ccco2)C(=O)COc2ccccc2Cl)cc1 |  | 7.56 µM (active) |
| Cc1ccc(-n2c(SCc3ccccc3F)nc3[nH]ncc3c2=O)cc1C |  | 16.9 µM (active) |
| Cc1nn(CC(=O)NCCc2ccccc2)c(=O)c2c1sc1ccccc12 |  | 12 µM (active) |
| CC1=C(C(=O)Nc2cccc(CN)c2)C(c2ccccc2Cl)N=C(Nc2nc3ccccc3o2)N1 (stereo unspecified) |  | 3.38 µM (active) |
| Cc1ccc(CSc2nc3ccncc3n2Cc2nc(-c3ccccc3C)oc2C)cc1 |  | 2.39 µM (active) |
| Cc1cc(C)cc(NC(=O)Cn2c(=O)n(-c3ccc(C)c(C)c3)c(=O)c3oc4ccccc4c32)c1 |  | 0.425 µM (active) |
| Cc1nc2c3ccccc3nc(NNC(=O)CCC(=O)N3CCN(c4ccccc4)CC3)n2n1 | 0.916% (inactive) |  |
